Bioassay records from PubChem BioAssay.
TDP1 cell CPT = DT40-hTDP1 cell growth loss with CPT; 12% of 420,000 active; AID 686979; chicken DT40 Tdp1-/-;hTDP1 cells + 20 nM CPT, ATP luminescence, 48 h; Potency, µM (titrated, usually from 46.2 µM), for inactives: at the highest dose activity change, negative = growth inhibition, usual class: inhibitors; note: potency is the fitted concentration of half-maximal effect; nearly all actives have a fitted effect of over 55% in size
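Chicken DT40 Tdp1-/- cells stably complemented with human TDP1 were seeded at 400 cells/well in medium containing 20 nM camptothecin, exposed to pin-transferred compounds, and grown at 37 °C for at least 48 hr. Viability was read as ATP luminescence.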
HT1080NT lethal = kills 2HG-producing HT-1080-NT fibrosarcoma cells; AID 686970; Potency, µM (doses to about 46.1 µM), for inactives: at the highest dose activity, negative = less viability, hits mostly cytotoxic; 1.6% of 360,000 active; HT-1080-NT fibrosarcoma viability, CellTiter-Glo ATP luminescence, 48 h;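 note: NT is the 2HG producing partner of a matched IDH1 knockdown line; potency is the fitted concentration of half-maximal effect; 0% = DMSO-treated cells and -100% = media-only wells without cells; nearly all actives have a fitted effect of over 55% in size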
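Read-out is CellTiter-Glo luminescence after 10 minutes at room temperature, following 48 hours' compound treatment of HT-1080-NT cells (750 cells/well, RPMI, 5% FBS, 37 degrees C).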
DT40 TDP1 no CPT = qHTS for Inhibitors of human tyrosyl-DNA phosphodiesterase 1 (TDP1): qHTS in cells in absence of CPT | DT40 Tdp1-/- hTDP1 cells, no CPT, ATP luminescence, 48 h | Potency, µM (titrated, usually from 46.2 µM), for inactives: at the highest dose activity change, negative = growth inhibition, usual class: inhibitors | 15% of 420,000 active; note: potency is the fitted concentration of half-maximal effect; nearly all actives have a fitted effect of over 55% in size
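No-CPT arm: Tdp1-/-;hTDP1 DT40 cells (400/well) plus compounds, incubated ≥48 hr at 37 °C. Readout CellTiter-Glo luminescence.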
IL1B secr inh = blocks inflammasome-driven IL-1 beta release. activity change, % at 57.5 µM. 4.7% of 360,000 active. AID 743279. THP-1 LPS/ATP IL-1B secretion, AlphaLISA, 16 h; stronger effect = lower value; in the data active = activity change below about -50%; inconclusive = mostly about -30% to -49%
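THP-1 cells pretreated 1 hr with compounds (up to 57.5 uM final), then stimulated with LPS (250 ng/mL final) plus ATP (1.25 mM final); secreted IL-1B measured by AlphaLISA after 16 hr, decreased signal indicating inhibition.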
HT1080 IDH1KD tx = HT-1080 IDH1 knockdown cell toxicity (counter line); HT-1080 IDH1 knockdown viability, ATP luminescence, 48 h; Potency, µM (doses to about 46.1 µM), for inactives: at the highest dose activity, negative = toxicity, actives largely listed as cytotoxic; 2% of 360,000 active;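 note: potency is the fitted concentration of half-maximal effect; 0% = DMSO wells and -100% = cell-free medium wells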
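% activity derives from luminescence (CellTiter-Glo), normalised to DMSO and no-cell wells. HT-1080-IDH1KD cells, 750/well, had 48 h compound exposure at 37 °C.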
* marks the source's active call; other numbers are inactive results. A selection: hits, their analogues and other compounds. The true share with any hit is near 19%. Unless noted, calls come from the whole dose curve; as a rule, active = well fitted curve in the direction sought with a large enough effect; inconclusive = small, poorly fitted or top-dose-only effect, or another doubt; inactive = no such curve, though single readings can be large; an effect the other way counts as inactive or inconclusive. Unless noted, % is set by controls: 0 for no effect and ±100 for the full control effect.

Cn1c(O)c(/C=C2\N=c3ccccc3=C2CCNC(=S)NC2CC2)c(=O)n(C)c1=O was read as TDP1 cell CPT 15µM*, HT1080NT lethal 6%, DT40 TDP1 no CPT 23µM*, IL1B secr inh -96* and HT1080 IDH1KD tx -1%.
Screening CC(C)COP(=O)(c1ccc(N(C)C)cc1)C(O)c1ccc(Br)cc1 (centres undefined) returned TDP1 cell CPT inconclusive, HT1080NT lethal 16%, DT40 TDP1 no CPT -26%, IL1B secr inh -12 and HT1080 IDH1KD tx 16%.
COc1ccccc1N1CCN(S(=O)(=O)CCNC(=O)CCCc2ccccc2)CC1 was read as TDP1 cell CPT inconclusive, HT1080NT lethal -10%, DT40 TDP1 no CPT 21µM*, IL1B secr inh -2 and HT1080 IDH1KD tx -1%.
For CCC(=O)N1CC(=O)Nc2ccc(C)cc2C1c1ccc(F)cc1 (centres undefined) the results were TDP1 cell CPT 3.7µM* and DT40 TDP1 no CPT 9.2µM*.
For O=C(C1CCC(=O)N1Cc1ccccc1Cl)N1CCC2(CC1)OCCO2 (centres undefined) the results were TDP1 cell CPT 4%, HT1080NT lethal -3%, DT40 TDP1 no CPT 1%, IL1B secr inh -1 and HT1080 IDH1KD tx 1%.
`Clc1cccc(NC2=NCCS2)c1` gave TDP1 cell CPT -2%, HT1080NT lethal -1%, DT40 TDP1 no CPT -20%, IL1B secr inh 0 and HT1080 IDH1KD tx -2%.
`CCCCn1c(NS(=O)(=O)c2ccc(C)cc2)c(C(=O)OCC)c2nc3ccccc3nc21` gave TDP1 cell CPT inconclusive, HT1080NT lethal -2%, DT40 TDP1 no CPT inconclusive, IL1B secr inh -7 and HT1080 IDH1KD tx -4%.
Cc1ccc(C(O)P(=O)(OCCC(C)C)c2ccc(N(C)C)cc2)cc1 (centres undefined) was read as TDP1 cell CPT inconclusive, HT1080NT lethal -1%, DT40 TDP1 no CPT -17%, IL1B secr inh -16 and HT1080 IDH1KD tx 11%.
CC(=O)C1CCC2(O)C3CCC4=CC(=O)CCC4(C)C3CCC12C (centres undefined) was read as TDP1 cell CPT -21%, HT1080NT lethal 11%, DT40 TDP1 no CPT -24%, IL1B secr inh 6 and HT1080 IDH1KD tx 1%.
`Cc1ccc(-c2nc3ccccc3c(=O)n2-c2cccc(O)c2)cc1` gave TDP1 cell CPT 2.3µM*, HT1080NT lethal -4%, DT40 TDP1 no CPT 8.2µM*, IL1B secr inh 29 and HT1080 IDH1KD tx 0%.
Cc1ccc(-n2c(/C=C\c3ccc(F)cc3)nc3ccccc3c2=O)cc1Cl was read as TDP1 cell CPT 15µM* and DT40 TDP1 no CPT 16µM*.
For CCOC(=O)/C(C#N)=C1/C=C(C)NC(c2ccccc2O)=N1 the results were TDP1 cell CPT 15µM*, HT1080NT lethal inconclusive, DT40 TDP1 no CPT 21µM*, IL1B secr inh -64* and HT1080 IDH1KD tx inconclusive.
Screening C[C@]12CCC3C(CC[C@H]4C[C@H](O)CC[C@]34C)C1C[C@H](O)[C@H]2O (some centres undefined) returned TDP1 cell CPT -16%, HT1080NT lethal 11%, DT40 TDP1 no CPT -21%, IL1B secr inh 18 and HT1080 IDH1KD tx 10%.
CCC1(OC(=O)CN)C(=O)OCc2c1cc1n(c2=O)Cc2cc3ccccc3nc2-1 (centres undefined) was read as TDP1 cell CPT 0.16µM*, HT1080NT lethal 1µM*, DT40 TDP1 no CPT 0.065µM*, IL1B secr inh -98* and HT1080 IDH1KD tx 0.73µM*.
